Assay results reported in ChEMBL document CHEMBL3988442, “University of Dundee, Small-Polar-MMV Screening Library” (2021).

What was measured:
[1] = target: T1, Aspartate--tRNA(Asp/Asn) ligase (Mycobacterium tuberculosis (strain ATCC 25618 / H37Rv)) (UniProt P9WFW3); test: Assay for Asp RNA synthetase-1 from Mycobacterium tuberculosis; assay type: functional; set-up: scale not given: direction of the effect not stated beside the values; conditions: 30 µM; also: in the data most compounds retested in dose-response had high values
T1 sequence (whole entry): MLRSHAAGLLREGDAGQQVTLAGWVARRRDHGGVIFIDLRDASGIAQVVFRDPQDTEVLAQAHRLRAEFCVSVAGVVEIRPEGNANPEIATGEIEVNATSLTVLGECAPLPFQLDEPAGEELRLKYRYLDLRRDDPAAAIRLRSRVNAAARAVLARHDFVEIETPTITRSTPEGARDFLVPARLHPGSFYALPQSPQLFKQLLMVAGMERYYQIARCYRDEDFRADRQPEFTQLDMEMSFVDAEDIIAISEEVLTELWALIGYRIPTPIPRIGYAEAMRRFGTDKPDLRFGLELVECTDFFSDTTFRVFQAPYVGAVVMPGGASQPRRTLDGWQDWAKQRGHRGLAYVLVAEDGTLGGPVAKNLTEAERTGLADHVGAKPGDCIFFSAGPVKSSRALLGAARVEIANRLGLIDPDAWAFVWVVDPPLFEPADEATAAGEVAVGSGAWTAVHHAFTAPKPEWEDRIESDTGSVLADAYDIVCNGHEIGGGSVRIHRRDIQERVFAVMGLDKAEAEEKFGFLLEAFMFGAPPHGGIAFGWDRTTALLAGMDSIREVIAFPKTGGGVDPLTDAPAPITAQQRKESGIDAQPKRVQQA

[2] = target: Shiga toxin 2 (Escherichia coli O157:H7) (UniProt P09385+P09386); test: E. coli 0.157:H7 Shiga Toxin SOP - stx2 screening assay; assay type: functional; set-up: scale not given: direction of the effect not stated beside the values; conditions: 30 µM

Compound	Percent Effect [1] [%]	Percent Effect [2] [%]
CC(Cc1ccco1)NC(=O)Nc1cnn(CC(N)=O)c1 (stereo unspecified)	2.29	-8.5
CCn1cnnc1C1CCN(C(=O)COc2ccccc2)CC1	-1.18	-10
CCc1nc(C2CCCN(C(=O)c3cccc4cn[nH]c34)C2)no1 (stereo unspecified)	4.75	29.8
CCOC(=O)C1CCN(C(=O)Cn2ccc3cc(Br)ccc32)CC1	-2.06	-21.9
COc1c(C)cnc(CN2CCOC(Cn3nc(C)nc3C)C2)c1C (stereo unspecified)	1.63	8.19
O=C(CCc1nccs1)N1CCN(c2cccnn2)CC1	-2.05	12.9
Cc1nc2ccnn2c(C)c1CCC(=O)N1CCN(C2CC2)CC1	3.26	33
CC(CNc1cncc(-n2cccn2)n1)N(C)c1ccccc1 (stereo unspecified)	2.34	7.51
CCOCCCNC(=O)c1cc(C(C)C)nc(N2CCCCCC2)n1	1.1	-56.1
O=C(O)c1cc2c(nc1O)CC(c1cccc(Cl)c1)CC2=O (stereo unspecified)	0.494	-22.1
CN1[C@H](Cn2cncn2)C[C@@H]2CN(Cc3cccc(C#N)c3)CC[C@@H]21	0.0985	-24.3
COc1ccc(-c2nc(CN3CCN(CCO)CC3)co2)cc1	-0.607	-96.9
CCc1nc(C2CCCN2Cc2nc3ccccc3o2)no1 (stereo unspecified)	-0.404	9.5
Cc1nn(C)c2c(NCCCn3cccn3)ncnc12	-6.88	-37.5
O=C1CN(Cc2nnc(-c3ccc(Br)o3)o2)CCN1	-1.11	-65.1
COC[C@@H]1CC[C@H]2[C@H](CCN2S(=O)(=O)c2ccc(F)cc2)O1	8.74	-4.21
CCN(CC)c1ccc(NS(=O)(=O)c2cnn(C)c2)cn1	2.14	-30.7
CC(NC(=O)C1=NN(C)C(=O)CC1)c1ccc(F)cc1F (stereo unspecified)	-4.46	-6.55
